Hits are enriched below; roughly 0.81% of the tested compounds scored in any of these assays.
AMA1-RON2 inh – disrupts binding of P. falciparum AMA1 to RON2. AlphaScreen AMA1-biotinylated RON2 peptide binding. Potency, µM (doses to about 58.2 µM), usual class: inhibitors. hit rate 0.2% among 360,000. AID 720542; note: nearly all actives have a fitted effect of over 45% in size
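AMA1 (3D7) with his tag at 25 nM final met compounds first, then biotinylated RON2 peptide at 25 nM; detection used donor plus acceptor beads, 10 µg/mL apiece, read by AlphaScreen after 30 min at room temperature.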
Tb PYK inh – blocks Trypanosoma brucei pyruvate kinase; Q57TT1; TbPYK enzyme, Kinase-Glo Plus ATP luminescence, 45 min; Potency, µM (doses to about 76.8 µM), most hits filed as inhibitors; hit rate 0.12% among 410,000; AID 624173; note: nearly all actives have a fitted effect of over 50% in size
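In this concentration-response screen, enzyme-free wells defined baseline while DMSO plates tracked drift. Each reaction combined TbPYK, substrate, compound and 130 uM ADP for 45 min at room temperature. Kinase-Glo Plus luminescence gave the signal.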
LmPK inh – blocks Leishmania mexicana pyruvate kinase activity | Q27686 | purified LmPK, Kinase-Glo ATP luminescence, 1 h | Potency, µM (highest dose often 57.5 µM), hits mostly inhibitors | hit rate 0.37% among 290,000
Target sequence (Q27686 whole entry, looked up): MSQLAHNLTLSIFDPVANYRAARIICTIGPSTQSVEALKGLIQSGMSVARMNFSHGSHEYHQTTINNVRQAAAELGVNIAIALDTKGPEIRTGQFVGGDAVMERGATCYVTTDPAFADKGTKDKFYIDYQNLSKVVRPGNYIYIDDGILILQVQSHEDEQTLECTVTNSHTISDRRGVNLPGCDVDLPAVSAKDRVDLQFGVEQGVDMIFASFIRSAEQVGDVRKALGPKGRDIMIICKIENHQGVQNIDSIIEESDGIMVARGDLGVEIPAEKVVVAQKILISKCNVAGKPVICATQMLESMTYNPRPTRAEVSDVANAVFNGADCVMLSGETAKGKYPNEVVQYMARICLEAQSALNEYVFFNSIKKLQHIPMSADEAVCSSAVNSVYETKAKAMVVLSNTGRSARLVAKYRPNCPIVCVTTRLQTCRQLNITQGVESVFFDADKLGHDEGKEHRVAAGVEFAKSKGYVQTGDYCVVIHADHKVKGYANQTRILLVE
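Kinase-Glo luminescence read after 1 h RT reaction of 0.1 nM LmPK with 0.5 mM PEP and 0.1 mM ADP. Activity scaled between uninhibited and enzyme-free controls.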
SARS PLpro yeast – blocks SARS-CoV papain-like protease in a yeast assay | S. cerevisiae expressing SARS-CoV PLpro, growth rescue | Potency, µM (titrated, usually from 32.9 µM), most hits filed as activators | hit rate 0.19% among 330,000; calls by dose curve; note: nearly all actives have a fitted effect of over 55% in size
RE007 growth inh – less growth of the S. pombe RE007 Vpr strain. Potency, µM (doses to about 92.2 µM), most hits filed as inhibitors. hit rate 0.21% among 360,000. S. pombe RE007 Vpr strain, BacTiter-Glo ATP luminescence, 24 h; active = well fitted falling curve with a large enough effect; inconclusive = small, poorly fitted or top-dose-only effect; inactive = no such curve, though single readings can be large or run the other way; note: nearly all actives have a fitted effect of over 50% in size
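Fission yeast RE007 carrying one integrated HIV-1 vpr copy, seeded at OD 0.01 in PMG+AL medium with 23 nL pinned compound. Grown 24 h at 30 degrees; viability read by BacTiter-Glo luminescence after 5 min.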
Hits are given with their value; - = inactive; ? = inconclusive; . = not tested or not shown; [ ] = dose if it differs, or a comment. Unless noted, calls come from the whole dose curve; as a rule, active = well fitted curve in the direction sought with a large enough effect; inconclusive = small, poorly fitted or top-dose-only effect, or another doubt; inactive = no such curve, though single readings can be large; an effect the other way counts as inactive or inconclusive.

SMILES	AMA1-RON2 inh	Tb PYK inh	LmPK inh	SARS PLpro yeast	RE007 growth inh
O=C(CNCCC1=CCCCC1)Nc1ccc(N2CCCCCC2)cc1	35µM	-	-	-	-
Cn1c(NC(=O)C[n+]2cc(-c3ccc(Cl)c(Cl)c3)n3c2CCC3)cc(=O)n(C)c1=O	-[2.32 µM]	-	-	-	32µM
C/C(=N/NC(=O)c1cc(C2CC2)[nH]n1)c1cccs1	-	-	22.4µM	-	-
COC1=C(OC)C(=O)C(CC=C(C)CCC=C(C)CCC=C(C)CCC=C(C)CCC=C(C)CCC=C(C)CCC=C(C)CCC=C(C)CCC=C(C)CCC=C(C)C)=C(C)C1=O	.	-	.	.	.
COc1ccc(N2C(=O)CC(N3CCCC4CCCCC43)C2=O)cc1 (configuration not stated)	-	-	-	-	7.1µM
O=[N+]([O-])c1ccc(S(=O)(=O)Nc2ccc(-c3ccccc3)cc2)cc1	-	-	.	.	35µM
O=C(O)COc1ccccc1C(Nc1cccnc1)c1cc(Cl)c2cccnc2c1O (configuration not stated)	-	-	-	?	-
Cc1ccc(/C=N/NC(=O)c2ccoc2C)s1	-	-	14.1µM	-	-
O=C1NC(=O)C(=Cc2ccc(Sc3ccccc3)o2)C(=O)N1	-	40µM	?	-	-
CCCCN1CC(COCc2ccccc2)Oc2cccc(OCCN3C(=O)[C@@H]4[C@H](C3=O)C3C=C[C@H]4C3)c2S1(=O)=O (some centres not stated)	-	-	.	.	-
CCn1ncc(S(=O)(=O)Nc2cc(Cl)ccc2C)c1C	-	-	-	-	-
O=C(Nc1ccccc1)c1ccccc1O	-	-	-	-	-
Fc1ccc(N=c2ssnc2Cl)c(F)c1	-	14µM	-	-	-
CC(=O)Nc1ccc(S(=O)(=O)Nc2ccc([N+](=O)[O-])cc2)cc1	.	-	.	.	.
COc1ccc(-c2cc3nc4n(c(=O)c3s2)CCC4)cc1	-	-	7.1µM	-	-
CC(C1CC2CCC1C2)n1c(-c2ccco2)n[nH]c1=S (configuration not stated)	-	?	13µM	-	-
CCN(CC)c1ccc2nc3ccccc3[n+](CC)c2c1	?	?	?	-	2.8µM
CCN1CCN(C2=C(NS(=O)(=O)c3ccc(C)cc3)C(=O)c3ccccc3C2=O)CC1	-	-	-	-	-
COc1ccc(-c2ccc(C(=O)NCc3ccc(N(C)C)cc3)c3occc23)c(C)c1	8.9µM	-	.	.	-
COC(=O)c1ccc(CSc2nc3c(c(=O)[nH]2)CCC3)cc1	-	-	.	.	-
CCOC(=O)C1=C(C)N(c2ccc(OC)cc2)C(=O)/C1=C\c1cccs1	-	-	-	-	-
CCCCCCCC#Cc1ccccc1/C=N/S(=O)c1ccc(C)cc1 (configuration not stated)	-	20µM	-	-	?
Clc1ccc(N=c2ssnc2Cl)cc1	-	25µM	-	-	?
CC1CCN(C2=C(NS(=O)(=O)c3ccc(Br)cc3)C(=O)c3ccccc3C2=O)CC1	13µM	-	-	-	-
CCCCCCCCCCOCC(O)CN (configuration not stated)	.	-	.	.	.
SMILES	AMA1-RON2 inh	Tb PYK inh	LmPK inh	SARS PLpro yeast	RE007 growth inh
c1ccc2c(CCC3CCNCC3)c[nH]c2c1	.	-	.	.	.
COCCOCC(O)CN1CCN(c2ccc(C)cc2)CC1 (configuration not stated)	14µM	-	-	-	-
COC(=O)Cc1ccc2sc(-c3ccccc3)nc2c1	-	?	14.1µM	-	?
CCc1nnc(NC(=O)CSc2sc3c(O)cc(=O)[nH]c3c2C#N)s1	10µM	-	-	-	-
O=c1c2c(-c3ccco3)csc2nc(SCc2cn3cccnc3n2)n1-c1ccccc1	16µM	?	-	-	-
C[n+]1c(-c2ccccc2)cc2c(=Cc3ccc([N+](=O)[O-])cc3)c3ccccc3n21	?	-	.	.	-
O=S(OCCN1CCOCC1)C(c1ccccc1)c1ccccc1 (configuration not stated)	-	-	.	.	-
CCNC(=S)N/N=C/c1cccc(/C=N/NC(=S)NCC)c1	-	-	-	-	-
COc1ccc2c(c1)Sc1ccccc1N2	15.8µM	-	-	-	?
Cc1ccc(S(=O)(=O)N2CCCCC2)cc1C(=O)NCCCN1CCOCC1	-	-	-	-	-
Cc1occc1C(=O)N/N=C/c1ccc(Br)s1	-	-	25.1µM	-	?
COc1cccc(/C=C/C(=O)c2c(O)cc(C)oc2=O)c1O	-	-	-	-	-
CCOc1cc(/C=N/N=C2/NC(=O)C(CC(=O)O)S2)ccc1OCc1ccc(Cl)cc1 (configuration not stated)	-	?	12.6µM	-	-
COc1cc2nc(/C=C/c3ccc(N(C)C)cc3)sc2cc1SC	18µM	-	-	-	-
O=C1C=CC(=O)N1c1ccc2ccccc2c1	-	?	.	.	2.2µM
CCOC(=O)c1ccc(NC(=O)CC2Sc3ncnn3C2=O)cc1 (configuration not stated)	-	-	-	-	31.6µM
COc1ccc(-c2cn3cc(C)ccc3n2)cc1OC	-	-	16µM	-	?
C/C(=N\NC(=O)c1ccccc1O)c1cccs1	-	-	14.1µM	-	-
Cn1nccc1C(=O)N/N=C/c1ccccc1[N+](=O)[O-]	-	-	?	-	-
CC(Sc1ccc(S(=O)(=O)N(C)C)cn1)C(=O)NC1CCCC1 (configuration not stated)	-	-	.	-	-
C#C[C@@]1(OC(C)=O)CC[C@H]2[C@@H]3CCC4=CC(=O)CC[C@@H]4[C@H]3CC[C@@]21C	.	-	.	.	.
COc1cccc(N2CCN(CC(=O)Nc3ccccc3C(=O)NCCc3ccccc3)CC2)c1	-	-	.	-	?
Cc1ccc(C)n1-c1ccc(N2CCOCC2)cc1	-	-	-	-	-
C=C(C)COC(=O)C1CC2OC2CC1C(=O)OCC(=C)C (configuration not stated)	-	-	.	.	-
CC1=NOC(=O)/C1=C\c1ccc(-c2ccc(Cl)c(C(=O)O)c2)o1	-	-	-	-	-
SMILES	AMA1-RON2 inh	Tb PYK inh	LmPK inh	SARS PLpro yeast	RE007 growth inh
CC(Oc1ccccc1)C(=O)N=Nc1c(O)[nH]c2ccc([N+](=O)[O-])cc12 (configuration not stated)	32µM	-	-	-	-
CN(Cc1c(O)ccc2c1oc(=O)c1ccccc12)C1CCCCC1	21µM	-	-	-	-
Cc1[nH]n(-c2ccc([N+](=O)[O-])cc2)c(=O)c1C=NCCN1CCN(C(=O)c2ccc(Br)cc2)CC1	-	-	-	-	7.1µM
Cn1ncc(Oc2ccc([N+](=O)[O-])cc2)c(Cl)c1=O	-	-	-	-	-
COc1cccc(-c2sc3ccc(OC)cc3c2-c2ccc(OCCN(C)C)cc2)c1	14µM	-	.	-	-
O=C1C(Nc2ccccc2)=C(N2CCCCC2)C(=O)c2ccccc21	-	-	-	-	?
O=C1CC(N2CCN(c3ccc(F)cc3)CC2)C(=O)N1c1ccc(F)cc1 (configuration not stated)	-	-	-	-	-
COC(=O)C1=C(C(=O)OC)SC2(S1)C(C(=O)OC)=C(C(=O)OC)Sc1c2ssc1=O	28µM	?	.	.	?
